Assay in all cases: NCI-60 one-dose screen, 48 h (100 = growth as untreated, 0 = no growth, -100 = all killed)
In one test the test system is HT29 colon. As to conditions: 10 µM unless noted.
In another test the test system is SNB-75 CNS. Conditions: 10 µM unless noted.
The test system of the next test is SNB-19 CNS. Conditions: 10 µM unless noted.
A further test concerns U251 CNS. Conditions: 10 µM unless noted.
The test system of a further test is PC-3 prostate. Conditions: 10 µM unless noted.
Another test deals with UACC-62 melanoma. As to conditions: 10 µM unless noted.
A further test deals with LOX IMVI melanoma. As to conditions: 10 µM unless noted.
The test system of a further test is SK-MEL-28 melanoma. Conditions: 10 µM.
The next test concerns SK-MEL-2 melanoma. As to conditions: 10 µM unless noted.
Another test concerns EKVX NSCLC. As to conditions: 10 µM unless noted.
A further test deals with SN12C renal. Conditions: 10 µM unless noted.
A further test concerns UO-31 renal. Conditions: 10 µM unless noted.
The test system of the next test is TK-10 renal. Conditions: 10 µM unless noted.
The subject of the next test is ACHN renal. Conditions: 10 µM unless noted.
The subject of a further test is CAKI-1 renal. Conditions: 10 µM unless noted.
The subject of a further test is A498 renal. As to conditions: 10 µM unless noted.
In another test the test system is MOLT-4 leukemia. Conditions: 10 µM unless noted.
The next test deals with SR leukemia. As to conditions: 10 µM unless noted.
The subject of another test is SK-MEL-5 melanoma. Conditions: 10 µM unless noted.
The next test deals with CCRF-CEM leukemia. Conditions: 10 µM unless noted.

Molecules are shown by their SMILES. The panel holds about 83,000 compounds, 20% with a hit somewhere; the sample as a whole holds those more often.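 Compound tested at a single concentration for 48 hours in 96-well plates; a percent growth value below 10 was scored as active.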 Unmarked numbers belong to inactive results. Activity calls are given as the source filed them.

Turning to `COc1ccc(N2C(=O)CC(c3cc(OC)c(OC)c(OC)c3)C3C2=NC(=O)N3C)cc1` (stereo not drawn), the growth in the test on HT29 colon is 104%; with SNB-75 CNS, 99.5%; in the test with SNB-19 CNS, 102%; in the test with U251 CNS, 110%; in the test with PC-3 prostate, 100%; in the test on UACC-62 melanoma, 104%. Further, the growth in the test with LOX IMVI melanoma is 103%; in the test on SK-MEL-28 melanoma, 108%; with SK-MEL-2 melanoma, 116%; in the test with EKVX NSCLC, 102%; in the test on SN12C renal, 102%; with UO-31 renal, 89.9%. The growth was 103% in the test on TK-10 renal; 106% in the test with ACHN renal; 95.1% in the test on CAKI-1 renal; 102% in the test with A498 renal; 114% in the test on MOLT-4 leukemia; 126% in the test on SR leukemia.

In the case of `CCn1c(Cc2ccccc2Nc2c(Cl)cccc2Cl)nnc1SCC(=O)NN1C(=O)/C(=C/c2cccc(OC)c2OC)SC1=S`, the growth is 113% with HT29 colon; 87.3% in the test with SNB-75 CNS; 91.2% with SNB-19 CNS; 90.1% in the test on U251 CNS; 97.1% in the test on SK-MEL-5 melanoma; 96.6% with UACC-62 melanoma. Further, the growth was 92% in the test with LOX IMVI melanoma; 104% in the test with SK-MEL-28 melanoma; 96.7% with SK-MEL-2 melanoma; 93.2% in the test with EKVX NSCLC; 95% in the test on SN12C renal; 77.3% with UO-31 renal. Also, the growth is 108% with TK-10 renal; 96.9% in the test on ACHN renal; 94.1% with CAKI-1 renal; 103% with A498 renal; 95.8% in the test on MOLT-4 leukemia; 102% in the test with SR leukemia.

In the case of `C1CCN(c2nc(N3CCCCC3)nc(N3CCOCC3)n2)CC1`, the growth is 88.2% with HT29 colon; 81% in the test with SNB-75 CNS; 96.1% with SNB-19 CNS; 101% in the test on U251 CNS; 104% with PC-3 prostate; 93% in the test with UACC-62 melanoma. In addition, the growth in the test with LOX IMVI melanoma was 98.7%; in the test with EKVX NSCLC it was 85.4%; in the test with SN12C renal it was 96.5%; in the test with UO-31 renal it was 99.5%; in the test on TK-10 renal, 92.1%; in the test on ACHN renal, 116%. Also, the growth in the test on CAKI-1 renal was 85.6%; with A498 renal, 109%; with CCRF-CEM leukemia, 92.6%; in the test on MOLT-4 leukemia, 81.5%; with SR leukemia it was 89.4%.

As to `CCOC(=O)c1ccc2[nH]c(-c3ccccc3)cc(=O)c2c1`, the growth in the test with HT29 colon is 103%; in the test on SNB-75 CNS it was 72.3%; with SNB-19 CNS, 94.9%; in the test on U251 CNS, 97.2%; with PC-3 prostate, 89.1%; in the test with UACC-62 melanoma, 101%. For the same molecule, the growth in the test with LOX IMVI melanoma was 98.2%; in the test on SK-MEL-28 melanoma, 109%; in the test with SK-MEL-2 melanoma it was 105%; in the test on SN12C renal it was 98.2%; in the test with UO-31 renal it was 97.1%; in the test on TK-10 renal it was 112%. Besides, the growth in the test with ACHN renal was 97.5%; with CAKI-1 renal, 98.5%; in the test with A498 renal it was 94.4%; in the test on CCRF-CEM leukemia, 89.7%; in the test on SR leukemia, 96%.

Consider `Cc1ccc(S(=O)c2ccc([N+](=O)[O-])c3nonc23)cc1` (stereo not drawn), for which the growth is 93.8% with HT29 colon; 112% with SNB-75 CNS; 117% with SNB-19 CNS; 96.4% with U251 CNS; 92.6% in the test on PC-3 prostate; 108% with UACC-62 melanoma. Besides, the growth with LOX IMVI melanoma was 73.6%; in the test with SK-MEL-28 melanoma, 105%; in the test on SK-MEL-2 melanoma, 112%; in the test on SN12C renal, 126%; in the test with UO-31 renal, 97.9%; in the test with TK-10 renal, 72.3%. Further, the growth with ACHN renal is 72.4%; in the test with CAKI-1 renal, 90.5%; in the test with A498 renal it was 84.3%; in the test on CCRF-CEM leukemia, 1.61% (active); in the test with MOLT-4 leukemia it was -3.44% (active); in the test with SR leukemia, -8.16% (active).

With `Cc1ccc2c(n1)C(=O)C(Oc1ccc(Br)cc1)=CC2=O`, the growth is 97.6% in the test with HT29 colon; 82.2% in the test with SNB-75 CNS; 96.6% in the test on SNB-19 CNS; 94.5% in the test with U251 CNS; 95% in the test on PC-3 prostate; 95.9% in the test with UACC-62 melanoma. Also, the growth with LOX IMVI melanoma is 84.2%; in the test with SK-MEL-28 melanoma, 116%; in the test with SK-MEL-2 melanoma, 91.7%; with EKVX NSCLC, 104%; in the test on SN12C renal it was 93.5%; in the test on UO-31 renal, 84.3%. Also, the growth in the test with TK-10 renal is 103%; in the test with ACHN renal, 7.34% (active); with CAKI-1 renal, 97.5%; with CCRF-CEM leukemia it was 62%; with MOLT-4 leukemia, 87.9%; with SR leukemia it was 92.1%.

Regarding `CCCC(c1nnnn1C1CCCCC1)N1CCN(C(=O)c2ccco2)CC1` (stereo not drawn), the growth is 27.2% in the test with HT29 colon; 76.7% in the test with SNB-75 CNS; 84.5% in the test on SNB-19 CNS; 50.2% with U251 CNS; 54.2% in the test on PC-3 prostate; 55.7% in the test with UACC-62 melanoma. The growth in the test on SK-MEL-28 melanoma is 65.6%; with SK-MEL-2 melanoma, 65.1%; with SN12C renal, 73.6%; with UO-31 renal, 82.3%; in the test with TK-10 renal it was 86.7%; with ACHN renal, 84.6%. Moreover, the growth in the test with CAKI-1 renal is 66.4%; in the test on A498 renal, 44.1%; in the test with CCRF-CEM leukemia, 24.1%; in the test with MOLT-4 leukemia it was 26.9%; in the test with SR leukemia it was 6.95% (active).

As for `CCCCC1COc2cccc3c2N1C=C/C3=C\C(=O)N(C)c1ccccc1` (stereo not drawn), the growth is 49.7% in the test on HT29 colon; 72.1% in the test with SNB-75 CNS; 52.3% with SNB-19 CNS; 33.9% with U251 CNS; 51.2% in the test on PC-3 prostate; 36% in the test on UACC-62 melanoma. Also, the growth in the test on LOX IMVI melanoma is 51.2%; with SK-MEL-28 melanoma, 75%; in the test on SK-MEL-2 melanoma, 71.1%; in the test on EKVX NSCLC, 45.8%; in the test with SN12C renal it was 64.9%; with UO-31 renal, 59.3%. The growth was 108% with TK-10 renal; 72% in the test on CAKI-1 renal; 86.1% with A498 renal; 47.6% with CCRF-CEM leukemia; 55.7% in the test with MOLT-4 leukemia; 66.6% in the test with SR leukemia.

Take `Nc1nc(Nc2cccc(F)c2)nc2ccccc12`: the growth in the test with HT29 colon was 6.89% (active); with SNB-75 CNS, 56.1%; in the test on SNB-19 CNS, 57.5%; in the test on U251 CNS, 38%; in the test with PC-3 prostate, 44.3%; in the test on UACC-62 melanoma, 41.3%. The growth in the test on LOX IMVI melanoma was 17.2%; with SK-MEL-28 melanoma it was 44.4%; in the test on SN12C renal, 34.2%; in the test with UO-31 renal it was 23.7%; in the test on TK-10 renal it was 29.9%; in the test on ACHN renal it was 44.8%. Also, the growth in the test with CAKI-1 renal is 38.3%; in the test on A498 renal, 43.9%; with CCRF-CEM leukemia, 26.2%; in the test with MOLT-4 leukemia, 39.5%; with SR leukemia it was 13.2%.

These data come from PubChem BioAssay (NCI).
